Among the data in doi:10.1101/2024.03.05.583629 are binding signal values, retold here.

The target of this test is pT7_6His-AlfaTag-HOXD13 (human, UniProt P35453 263-343). Briefly: PADIT-seq. The settings on record: dsDNA, one strand shown.
Chain of pT7_6His-AlfaTag-HOXD13 (P35453 263-343): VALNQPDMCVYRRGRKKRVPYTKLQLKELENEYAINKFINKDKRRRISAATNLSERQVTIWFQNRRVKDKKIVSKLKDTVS
“CTCGAGGATATCAAGATCTGGCCTCGGCAGCATAAAAGGAACCTCTAGCTAGCCGACTCACTATAGGGATAATCGCCCTGAGCAAAGACC” had a binding signal of 0.863 ± 0.103 log2FC.
“CTCGAGGATATCAAGATCTGGCCTCGGCGCGGGAGCGGGAACCTCTAGCTAGCCGACTCACTATAGGGATAATCGCCCTGAGCAAAGACC” had a binding signal of -0.635 ± 0.137 log2FC.
In turn, “CTCGAGGATATCAAGATCTGGCCTCGGCAACTTAAAAGGAACCTCTAGCTAGCCGACTCACTATAGGGATAATCGCCCTGAGCAAAGACC” gave a binding signal of 0.617 ± 0.0872 log2FC.
As for “CTCGAGGATATCAAGATCTGGCCTCGGCTATCCACGCGGAACCTCTAGCTAGCCGACTCACTATAGGGATAATCGCCCTGAGCAAAGACC”, the binding signal was -1.03 ± 0.113 log2FC.
The same measure for “CTCGAGGATATCAAGATCTGGCCTCGGCGCGCGCGCGGGAACCTCTAGCTAGCCGACTCACTATAGGGATAATCGCCCTGAGCAAAGACC”: -1.01 ± 0.148 log2FC.
As for “CTCGAGGATATCAAGATCTGGCCTCGGCGTTTTACTGGGAACCTCTAGCTAGCCGACTCACTATAGGGATAATCGCCCTGAGCAAAGACC”, the figure is 2.76 ± 0.0911 log2FC; as for “CTCGAGGATATCAAGATCTGGCCTCGGCCTTTTAATGGGAACCTCTAGCTAGCCGACTCACTATAGGGATAATCGCCCTGAGCAAAGACC”, 2.57 ± 0.0798 log2FC.
The same measure for “CTCGAGGATATCAAGATCTGGCCTCGGCGCGGTAAAAGGAACCTCTAGCTAGCCGACTCACTATAGGGATAATCGCCCTGAGCAAAGACC”: 0.513 ± 0.0756 log2FC.
On to “CTCGAGGATATCAAGATCTGGCCTCGGCTTTGTAAAAGGAACCTCTAGCTAGCCGACTCACTATAGGGATAATCGCCCTGAGCAAAGACC”, for which the binding signal was 1.2 ± 0.0832 log2FC.
In turn, “CTCGAGGATATCAAGATCTGGCCTCGGCCTTTTAGCAGGAACCTCTAGCTAGCCGACTCACTATAGGGATAATCGCCCTGAGCAAAGACC” came in with a binding signal of 0.506 ± 0.084 log2FC.
On to “CTCGAGGATATCAAGATCTGGCCTCGGCGATTTAAAAGGAACCTCTAGCTAGCCGACTCACTATAGGGATAATCGCCCTGAGCAAAGACC”, for which the binding signal turned out to be 2.1 ± 0.071 log2FC.
The same measure for “CTCGAGGATATCAAGATCTGGCCTCGGCGCGCTTGCGGGAACCTCTAGCTAGCCGACTCACTATAGGGATAATCGCCCTGAGCAAAGACC”: -0.651 ± 0.137 log2FC; for “CTCGAGGATATCAAGATCTGGCCTCGGCGCTATAAAAGGAACCTCTAGCTAGCCGACTCACTATAGGGATAATCGCCCTGAGCAAAGACC”: 2.83 ± 0.0721 log2FC; for “CTCGAGGATATCAAGATCTGGCCTCGGCAAAATAAAAGGAACCTCTAGCTAGCCGACTCACTATAGGGATAATCGCCCTGAGCAAAGACC”: 1.46 ± 0.0905 log2FC.
Sequence “CTCGAGGATATCAAGATCTGGCCTCGGCCTTTTAGGTGGAACCTCTAGCTAGCCGACTCACTATAGGGATAATCGCCCTGAGCAAAGACC” displayed a binding signal of 0.366 ± 0.0957 log2FC.
The same measure for “CTCGAGGATATCAAGATCTGGCCTCGGCATAGTAAAAGGAACCTCTAGCTAGCCGACTCACTATAGGGATAATCGCCCTGAGCAAAGACC”: 1.98 ± 0.0822 log2FC; for “CTCGAGGATATCAAGATCTGGCCTCGGCGGGCTAAAAGGAACCTCTAGCTAGCCGACTCACTATAGGGATAATCGCCCTGAGCAAAGACC”: -0.851 ± 0.105 log2FC; for “CTCGAGGATATCAAGATCTGGCCTCGGCTTTTTATAGGGAACCTCTAGCTAGCCGACTCACTATAGGGATAATCGCCCTGAGCAAAGACC”: 3.37 ± 0.0926 log2FC.
In turn, “CTCGAGGATATCAAGATCTGGCCTCGGCCGGTTAAAAGGAACCTCTAGCTAGCCGACTCACTATAGGGATAATCGCCCTGAGCAAAGACC” showed a binding signal of 0.716 ± 0.0773 log2FC.
The same measure for “CTCGAGGATATCAAGATCTGGCCTCGGCCTTTTACTTGGAACCTCTAGCTAGCCGACTCACTATAGGGATAATCGCCCTGAGCAAAGACC”: 0.95 ± 0.0821 log2FC; for “CTCGAGGATATCAAGATCTGGCCTCGGCTTTATAAAAGGAACCTCTAGCTAGCCGACTCACTATAGGGATAATCGCCCTGAGCAAAGACC”: 2.35 ± 0.0828 log2FC.
The same measure for “CTCGAGGATATCAAGATCTGGCCTCGGCCCTTGGGCGGGAACCTCTAGCTAGCCGACTCACTATAGGGATAATCGCCCTGAGCAAAGACC”: -0.886 ± 0.123 log2FC; for “CTCGAGGATATCAAGATCTGGCCTCGGCGTTTTACTCGGAACCTCTAGCTAGCCGACTCACTATAGGGATAATCGCCCTGAGCAAAGACC”: 0.701 ± 0.0889 log2FC.
The same measure for “CTCGAGGATATCAAGATCTGGCCTCGGCGTTTTATAAGGAACCTCTAGCTAGCCGACTCACTATAGGGATAATCGCCCTGAGCAAAGACC”: 3.26 ± 0.0829 log2FC; for “CTCGAGGATATCAAGATCTGGCCTCGGCGTTGTAAAAGGAACCTCTAGCTAGCCGACTCACTATAGGGATAATCGCCCTGAGCAAAGACC”: 2.39 ± 0.0772 log2FC.
“CTCGAGGATATCAAGATCTGGCCTCGGCATTTTATGAGGAACCTCTAGCTAGCCGACTCACTATAGGGATAATCGCCCTGAGCAAAGACC” yielded a binding signal of 3.3 ± 0.0767 log2FC.
